The results in this text go back to a collection of fitness landscapes (doi:10.1126/science.1257360).

The full ranking holds about 140,000 sequences; the median of “enrichment ratio after two sorts for PhoP signalling” is about 0, and the highest 2% start at about 11. Shown is part of a subset that was picked to be rich in the highest values. A value given as a limit tells only on which side of the number the result lay.

Sequences and labels used below:
B1: PhoQ; a variant is named by its letters at X, in order, P23837 (parent)
chain: MKKLLRLFFPLSLRVRFLLATAAVVLVLSLAYGMVALIGYSVSFDKTTFRLLRGESNLFYTLAKWENNKLHVELPENIDKQSPTMTLIYDENGQLLWAQRDVPWLMKMIQPDWLKSNGFHEIEADVNDTSLLLSGDHSIQQQLQEVREDDDDAEMTHSVAVNVYPATSRMPKLTIVVVDTIPVELKSSYMVWSWFIYVLSANLLLVIPLLWVAAWWSLRPIEALAKEVRELEEHNRELLNPATTRELTSLVRNLNRLLKSERERYDKYRTTLTDLTHSLKTPLXXLQXXLRSLRSEKMSVSDAEPVMLEQISRISQQIGYYLHRASMRGGTLLSRELHPVAPLLDNLTSALNKVYQRKGVNISLDISPEISFVGEQNDFVEVMGNVLDNACKYCLEFVEISARQTDEHLYIVVEDDGPGIPLSKREVIFDRGQRVDTLRPGQGVGLAVAREITEQYEGKIVAGESMLGGARMEVIFGRQHSAPKDE

The variants in this assay derive from B1. The assay is described as follows: enrichment ratio after two sorts for PhoP signalling (ratio (wild type AVST 3.29)); higher = more functional. As to conditions: with PhoP (E. coli).
TSGY: the enrichment ratio turned out to be 14.8. KSGY: the enrichment ratio was no more than 0.25.

With YTGY, the enrichment ratio is no more than 0.25. On to FSGY, for which the enrichment ratio was no more than 0.25. Under GTGY stands no more than 0.25; under TTGY, 20.5; under EHTS, no more than 0.25. For KLNV, the enrichment ratio is no more than 0.25.

As to PLEP, the enrichment ratio is no more than 0.25. In the case of KFAF, the enrichment ratio is no more than 0.25.

With KLER, the enrichment ratio was 0.976. Under LRTC stands no more than 0.25.

GPSH: the enrichment ratio is no more than 0.25. The same measure for REFT: no more than 0.25; for WYPR: no more than 0.25.

On to FIPD, for which the enrichment ratio is no more than 0.25. The same measure for AKLL: 14.3; for AYLL: no more than 0.25. Under IALL stands 8.58; under LFLL, no more than 0.25; under HALL, 12.4. For AALL, the enrichment ratio was 14.9. Turning to HFLL, the enrichment ratio is no more than 0.25. Under AILL stands 4.86; under HYLL, no more than 0.25; under MKLL, 11.4.

Consider MYLL, for which the enrichment ratio is no more than 0.25. Under ERET stands no more than 0.25.

On to DVMR, for which the enrichment ratio is no more than 0.25. With IMCE, the enrichment ratio is no more than 0.25. Under DQPA stands no more than 0.25. Under YWCG stands no more than 0.25; under VLVV, no more than 0.25.

In the case of DQYW, the enrichment ratio is no more than 0.25. The same measure for CFLG: no more than 0.25; for KMML: no more than 0.25; for HKLL: 1.86. The same measure for KKLL: no more than 0.25.

Take TKLL: the enrichment ratio is 16.2. On to AMLL, for which the enrichment ratio stood at 14.2.

On to KMLL, for which the enrichment ratio was no more than 0.25.

On to NMLL, for which the enrichment ratio is no more than 0.25. Under VNCN stands no more than 0.25; under GPQD, no more than 0.25; under AVPS, no more than 0.25. For the variant AVMW, the enrichment ratio is no more than 0.25. The same measure for AVFQ: no more than 0.25; for AVMV: 2.94.

Regarding AVTC, the enrichment ratio is 6.81.

Take AVHP: the enrichment ratio was no more than 0.25. Under AVSQ stands 14.8; under AVSK, 16.9.

For the variant AVWI, the enrichment ratio was no more than 0.25. The same measure for AVMI: 15.6; for AVSC: 12.2. Under AVPC stands no more than 0.25; under MDVN, no more than 0.25.

Turning to FYFS, the enrichment ratio is no more than 0.25. Turning to KVID, the enrichment ratio was no more than 0.25. Turning to GEKS, the enrichment ratio is no more than 0.25. Under MTIG stands no more than 0.25; under NDGW, no more than 0.25; under SKVW, no more than 0.25.

Take AVPA: the enrichment ratio is no more than 0.25. The same measure for AVPI: 2.35; for AVWN: no more than 0.25; for AVRW: no more than 0.25. The same measure for AVMN: 18.8; for AKAW: no more than 0.25. As to AVAW, the enrichment ratio came out at 22.5. For NVAW, the enrichment ratio is no more than 0.25. As to AVTW, the enrichment ratio was 43.5. Under AVFW stands no more than 0.25; under AVTK, 17.9; under AVNL, no more than 0.25.

For the variant LTGM, the enrichment ratio was no more than 0.25. The same measure for MQNP: no more than 0.25; for KLMC: no more than 0.25; for LHAE: no more than 0.25. Under DSVM stands no more than 0.25. The same measure for KHEF: no more than 0.25; for FSFL: 1.26.

For the variant WYFI, the enrichment ratio was no more than 0.25.

As to EMFN, the enrichment ratio is no more than 0.25. The same measure for SEHM: 23.7; for YYHM: no more than 0.25.

Turning to TGHM, the enrichment ratio is 4.7. Regarding TEHM, the enrichment ratio stood at 58.9. Under QEHM stands 10.7; under KYHM, no more than 0.25; under EAYE, no more than 0.25. The same measure for GGYY: no more than 0.25.

As to ALAM, the enrichment ratio came to 12.2. The same measure for ANIM: 4.25; for ADAM: 3.24. Regarding TLAM, the enrichment ratio turned out to be 3.04. Under ANAM stands 32.2. Under AIAM stands 6.08. Under ALWM stands no more than 0.25; under AKAM, 13.1; under AAAM, 10.1. In the case of IDWP, the enrichment ratio is no more than 0.25.

With HREC, the enrichment ratio is no more than 0.25. The same measure for GNSH: 1.23; for IQIR: no more than 0.25. Consider DTPS, for which the enrichment ratio is no more than 0.25.

As to GPWS, the enrichment ratio was no more than 0.25. For the variant ESVV, the enrichment ratio was no more than 0.25. Under CSLT stands 11.7.

Consider CSLS, for which the enrichment ratio amounted to 21.9. Consider CSLY, for which the enrichment ratio was 0.296.

As for CSFT, the enrichment ratio is no more than 0.25. Under CSLP stands no more than 0.25; under CSLA, 2.15; under NPIK, no more than 0.25. DVWP: the enrichment ratio is no more than 0.25. For the variant DDAS, the enrichment ratio was no more than 0.25. The same measure for SFAH: no more than 0.25; for QEAH: no more than 0.25; for MEAH: 28.9.

On to HPAH, for which the enrichment ratio is no more than 0.25.

As for MVTH, the enrichment ratio turned out to be 2.25. Under MKAH stands no more than 0.25. The same measure for MCAH: 2.04; for NEAH: no more than 0.25; for SEAH: 31.6. Under GVAH stands 0.601; under TEAH, 40. With MVAH, the enrichment ratio came to 12.3. Under YETW stands no more than 0.25; under REHR, no more than 0.25; under VKCV, no more than 0.25. Under MGTW stands no more than 0.25. Under FNVE stands no more than 0.25. As for NWYH, the enrichment ratio is no more than 0.25. Regarding HLAW, the enrichment ratio was no more than 0.25. The same measure for VCYP: no more than 0.25; for MRAI: no more than 0.25; for TEFK: 1.68. The same measure for NELG: 2.34; for MPLG: no more than 0.25; for HELA: no more than 0.25. With HELG, the enrichment ratio was 12.3. The same measure for HPLG: no more than 0.25; for HYLG: no more than 0.25. Under MELG stands 22.3; under TELG, 27.4. As to MFLG, the enrichment ratio was 0.27.

Take EFRW: the enrichment ratio is no more than 0.25. The same measure for YYAI: no more than 0.25; for AISP: no more than 0.25. Under SFQS stands no more than 0.25; under NRHR, no more than 0.25; under MSNW, no more than 0.25. The same measure for PCTN: no more than 0.25; for TDQW: no more than 0.25.

As for LVST, the enrichment ratio is no more than 0.25. The same measure for RVEC: no more than 0.25; for AVHF: no more than 0.25; for ASTF: 11.8. Take CSTF: the enrichment ratio was found to be 15.8. Under AHTF stands no more than 0.25; under ADTF, no more than 0.25.

In the case of ATTF, the enrichment ratio came to 18.8. Consider LTTF, for which the enrichment ratio was no more than 0.25. On to CTTF, for which the enrichment ratio is no more than 0.25. The same measure for CITF: no more than 0.25.

With AVTF, the enrichment ratio is 11.4. ASHF: the enrichment ratio is no more than 0.25. The same measure for YTTF: no more than 0.25; for QRGI: no more than 0.25. Under VSMY stands no more than 0.25; under YGPL, no more than 0.25; under AGVR, no more than 0.25.

On to TLEC, for which the enrichment ratio was no more than 0.25. The same measure for VESY: no more than 0.25. The same measure for YITC: no more than 0.25. The same measure for QKNA: no more than 0.25. On to AITF, for which the enrichment ratio was 15.

Consider AKTF, for which the enrichment ratio turned out to be 2.43. Under KSTF stands no more than 0.25; under IPNS, no more than 0.25; under WFEY, no more than 0.25. Under AYPG stands no more than 0.25; under TDTH, 8.19; under TDTK, no more than 0.25. Regarding KDLN, the enrichment ratio was no more than 0.25.

For CDLS, the enrichment ratio was no more than 0.25. On to TDLS, for which the enrichment ratio came to 18. Under TDYI stands no more than 0.25. For the variant TDLT, the enrichment ratio worked out at 7.28. The same measure for TDLN: 14.9; for LTLN: no more than 0.25; for TDLA: 14. Under TDTI stands 14.6; under LTLS, no more than 0.25.
